Source: PubChem BioAssay
Only some compounds are listed: those with a hit (about 12% of all), similar ones and a draw of the others.
BAZ2B inh – inhibitors of human BAZ2B bromodomain; Q9UIF8; AlphaScreen BAZ2B-H3K14Ac peptide displacement; Potency, µM (doses to about 114 µM), for the others: at the highest dose activity change, negative = inhibition, usual class: inhibitors; actives 4.4% (n = 360,000); note: % is set by controls: 0 for no effect and ±100 for the full control effect; nearly all actives have a fitted effect of over 60% in size
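Compounds, titrated to a top concentration of 110 uM, were incubated 30 min at room temperature with preformed BAZ2B/acetyl-K14 H3 peptide complex (50 nM each). Proximity signal was measured by AlphaScreen after 20 min with beads.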
L3MBTL1 inh – L3MBTL1 (human) inhibition; AlphaScreen L3MBTL1–H3K9me1 peptide binding; Potency, µM (top dose mostly 57.1 µM), for the others: at the highest dose activity, negative = inhibition, usual class: inhibitors; Q9Y468; actives 0.66% (n = 230,000); note: % is set by controls: 0 for no effect and ±100 for the full control effect; nearly all actives have a fitted effect of over 60% in size
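AlphaScreen assay: L3MBTL1 (50 nM final) was preincubated 30 min at room temperature with biotinylated H3(1-15)K9me1 peptide (75 nM final), then 30 min with library compounds; streptavidin donor and nickel chelate acceptor beads (10 ug/mL final) added, 30 min dark.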
G9a inh – inhibitors of human histone lysine methyltransferase G9a; Q96KQ7; G9a H3K9 monomethylation, AlphaScreen, 2 h; Potency, µM (top dose mostly 102 µM), without a hit: at the highest dose activity, negative = inhibition, usual class: inhibitors; actives 8.8% (n = 350,000); AID 504332; note: % is set by controls: 0 for no effect and ±100 for the full control effect; nearly all actives have a fitted effect of over 75% in size
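G9a (20 nM) preincubated 15 min RT with compounds, then 500 nM biotinylated H3K9 peptide and 20 uM SAM added; 2 h RT reaction. Monomethyl-H3K9 product detected by AlphaScreen with anti-H3K9me1 antibody, streptavidin donor and anti-rabbit IgG acceptor beads.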
Sfp inh – Sfp phosphopantetheinyl transferase inhibition; Potency, µM, without a hit: largest response in the series, negative = inhibition, most hits filed as inhibitors; Q9F4F7; actives 3.5% (n = 310,000); Biochemical Sfp PPTase activity, qHTS;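 note: the enzyme is Sfp with the accession as filed and its product quenches rhodamine fluorescence; 0% = enzyme reaction without inhibitor and -100% = no enzyme wells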
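Step 1, compound plus 15 nM Sfp-PPTase, 15 min, room temperature. Step 2, add rhodamine-CoA (5 uM) and BHQ-2-YbbR (12.5 uM). Step 3, read 525/598 nm fluorescence at 0 and 30 min.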
HP1b chromo inh – inhibitors of HP1-beta chromodomain binding to methylated histone tails. AlphaScreen HP1-beta / biotin-H3K9me3 peptide binding. Potency, µM (series often up to 114 µM), inactives show at the highest dose activity change, negative = inhibition, most hits filed as inhibitors. actives 0.56% (n = 390,000). P83916. AID 540317; note: nearly all actives have a fitted effect of over 70% in size
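HP1-beta protein (50 nM final) preincubated 30 min at room temperature with biotinylated H3(1-18)K9me3 peptide (50 nM) in PBS pH 7.4, 0.01% Tween-20, then compound added for 30 min. AlphaScreen streptavidin donor/nickel chelate acceptor beads (10 ug/mL final), 30 min dark, luminescence read.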
JMJD2A Tudor inh – inhibitors of human JMJD2A Tudor domain. O75164. AlphaScreen JMJD2A-Tudor / H3K4me3 peptide binding. Potency, µM (highest dose often 114 µM), without a hit: top-dose activity change, negative = inhibition, hits mostly inhibitors. actives 4.4% (n = 390,000); note: % is set by controls: 0 for no effect and ±100 for the full control effect; nearly all actives have a fitted effect of over 50% in size
* = called active by the depositor; ? = inconclusive; . = no result given; [ ] = dose if it differs, or a comment. Calls come from the whole dose curve; as a rule, active = well fitted curve in the direction sought with a large enough effect; inconclusive = small, poorly fitted or top-dose-only effect, or another doubt; inactive = no such curve, though single readings can be large; an effect the other way counts as inactive or inconclusive. Potency is the fitted concentration of half-maximal effect.

SMILES | BAZ2B inh | L3MBTL1 inh | G9a inh | Sfp inh | HP1b chromo inh | JMJD2A Tudor inh
C/C=C/COC(=O)c1[nH]c2c(c1C)C(=O)CC(c1ccc(N(C)C)cc1)C2 (stereo unspecified) | ? | -13% | 35µM* | 2% | -12% | 89µM*
COc1ccc(NC(=O)CSc2nc(-c3cc(OC)c(OC)c(OC)c3)[nH]c2-c2ccc(F)cc2)cc1 | ? | . | ? | . | -6% | ?
CN(C)CCOc1ccccc1Cc1ccccc1 | ? | 0% | ? | -21% | 31% | -18%
O=C1CCN(C(=O)Nc2ccccc2Cl)N1 | 2% | 6% | 10µM* | -10% | 2% | ?
CN(/N=C/c1ccc(N(C)C)cc1)C1=NS(=O)(=O)c2ccccc21 | 3% | . | 14% | -3% | 16%[57 µM] | -10%
CC1CCC/C(=C(\C#N)c2nc(-c3cc4ccccc4oc3=O)cs2)C1 (stereo unspecified) | 13% | 9% | -3%[59 µM] | -17% | 116% | 52%
COc1cccc(CNC(=O)CN2C(=O)CSc3ccc(S(=O)(=O)N4CCCCC4)cc32)c1 | -7% | . | 17%[59 µM] | 0% | 13% | -14%
CC(Sc1nc2sccc2c(=O)n1-c1ccccc1)C(N)=O (stereo unspecified) | 1% | . | -15% | -8% | -18% | -5%
CC(=O)N1CCc2[nH]c3ccccc3c2C1 | -36% | 0% | -38% | 13% | 0% | -10%
O=C(Nc1ccc(O)cc1C(=O)O)c1cccs1 | -36% | -9% | ? | -1% | 44% | -10%
CCN1C/C(=C/c2cccs2)c2nc3ccccc3c(C(=O)O)c2C1 | -26% | -17% | . | 45µM* | 24% | -18%
Brc1ccccc1/C=N/Nc1ccc2ccccc2n1 | -10% | 3% | -14%[59 µM] | 40µM* | 26% | -24%
COc1ccc(C(=O)CCN2CCCC(C)C2)cc1 (stereo unspecified) | -3% | . | 25µM* | -16% | 29% | -5%
Cc1c(Cl)sn(-c2ccc(Cl)cc2)c1=O | 40µM* | -5% | 0.71µM* | 0.71µM* | ? | 3.2µM*
O=C1OC2(CCCCC2)OC(=O)C1=CNc1nccs1 | -22% | 10% | 50µM* | 0% | 32% | -12%
Cc1ccc2oc(Nc3nc(-c4ccccc4)cc(=O)[nH]3)nc2c1 | ? | -5% | 79µM* | -16% | 12% | ?
CCOC(=O)c1cnc2ccc(OC)cc2c1Nc1ccc(N2CCN(C)CC2)cc1 | 35µM* | . | 35µM* | -8% | -32%[57 µM] | 32µM*
COc1ccc(S(=O)(=O)N(C)CC(=O)Nc2ccccc2C(F)(F)F)cc1 | 9% | 6% | 15%[59 µM] | 2% | 13% | -3%
CC(C)COc1ccc(/C(O)=C2/C(=O)C(=O)N(CCN(C)C)C2c2ccncc2)cc1 (stereo unspecified) | -1% | 13% | ? | ? | 19% | -23%
CCOc1ccc(N=Cc2c(O)c3ccccc3oc2=O)cc1 | 4% | 16% | 7%[59 µM] | 10% | 34% | -23%
Cc1cc(NS(=O)(=O)c2ccccc2)c(C)c(Cl)c1O | 2% | -8% | 28µM* | -9% | ? | ?
O=[N+]([O-])c1ccc(/C=C/c2ccc3cccc([N+](=O)[O-])c3n2)cc1 | ? | -15% | ? | -19% | -6% | -19%
CC(C)c1ccc(CNC(=O)C(=O)NCCCn2ccnc2)cc1 | 50µM* | . | 0%[59 µM] | 5% | 14% | -27%
Cc1nc2c(O)cccc2c(=O)[nH]1 | . | . | . | 56µM* | . | .
Cc1cccc(OCCCN2CCOCC2)c1C | ? | 5% | . | -10% | ? | 25µM*
